Test results reported in PubChem BioAssay (NCATS).
Results filed as inconclusive are left out. A number with no mark means an inactive call. Calls come from the whole dose curve.

Test: A High-Content qHTS Against Drug Library for the Identification of Small Molecules that Inhibit DYT1 Early Onset Primary Dystonia-Associated Cell Pathology (AID 1645839)
Settings: HEK293 Flp-In EGFP-delE TorsinA, punctate imaging, 48 h; series mostly up to 46.1 µM; % pathology change, negative = correction: at the top concentration
Outline: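 Cells were seeded and left for 24 h, then dosed with compound alongside tetracycline induction of mutant EGFP-TorsinA. They were incubated for 48 h, fixed in 4% paraformaldehyde, permeabilized and imaged for mislocalization (%pathology) and cell count.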
With CNC(C)Cc1ccccc1OC (stereo not drawn) the “% pathology change, negative = correction” value (from here on “% pathology change”) was 3.05%. With CCCCCCCCC(=O)NCc1ccc(O)c(OC)c1 the “% pathology change” value was -2.87%. For CCOC(=O)c1cncn1C(C)c1ccccc1 (stereo not drawn), the “% pathology change” value was -0.48%. With CCCC[N+]1(C)[C@@H]2CC(OC(=O)[C@H](CO)c3ccccc3)C[C@H]1[C@@H]1O[C@@H]12 (stereo partly drawn) the “% pathology change” value was -0.897%. With CCc1ccc(C2CCNCC2)cc1 the “% pathology change” value was -14.4%. For CCC1(CC)C(=O)NC(=O)NC1=O, the “% pathology change” value was 4%. In the case of C1CN2CCC1CC2, the “% pathology change” value is reported as -15.3%. With NCc1cccnc1 the “% pathology change” value was 2.69%. With O=c1[nH]c2cc(Cl)ccc2n1C1CCNCC1 the “% pathology change” value was 12%. For CN(C)CCc1c[nH]c2ccc(O)cc12, the “% pathology change” value was 10.6% [at 91.7 µM]. For O=c1n(Cl)c(=O)n(Cl)c(=O)n1Cl, the “% pathology change” value was -10%. For C#C[C@]1(O)CC[C@H]2[C@@H]3CCC4=CC(=O)CCC4=C3C=C[C@@]21CC, the “% pathology change” value was 2.12%. For C[C@]12CC[C@H]3[C@@H](CCC4=CC(=O)CC[C@@]43C)[C@@H]1CC[C@@H]2C(=O)O, the “% pathology change” value was -1.26%. With CCCOC(=O)Cc1ccc(OCC(=O)N(CC)CC)c(OC)c1 the “% pathology change” value was 2.95%. With C[N+](C)(C)CCOC(=O)C(O)(c1ccccc1)c1ccccc1 the “% pathology change” value was 7.92%. For C[C@H]1CNCCc2ccc(Cl)cc21, the “% pathology change” value was -27.5%. In the case of CC[n+]1c(-c2ccccc2)c2cc(N)ccc2c2ccc(N)cc21, the “% pathology change” value is reported as 6.03%. With CN(C)C(=O)Oc1cc(OC(=O)N(C)C)cc(C(O)CNC(C)(C)C)c1 (stereo not drawn) the “% pathology change” value was 1.05%. For CCCN(CCC)CCc1c[nH]c2ccccc12, the “% pathology change” value was -17.4% [at 91.7 µM]. For O=C(O)CCCCCCNC1c2ccccc2CCc2ccccc21, the “% pathology change” value was 13.8%. With OC(O)C(Cl)(Cl)Cl the “% pathology change” value was 0.269%. With C[C@@H]1CC[C@H]2[C@@H](C)C(=O)O[C@@H]3O[C@@]4(C)CC[C@@H]1[C@]32OO4 the “% pathology change” value was -0.53%. For CCN(Cc1ccc(Cl)nc1)/C(=C/[N+](=O)[O-])NC, the “% pathology change” value was 9.84%. In the case of Cc1nnc2n1-c1sc(CCC(=O)N3CCOCC3)cc1C(c1ccccc1Cl)=NC2, the “% pathology change” value is reported as 23%. With CN1C[C@@H](NS(=O)(=O)N(C)C)C[C@@H]2c3cccc4c3c(cn4C)C[C@H]21 the “% pathology change” value was -20.5%. In the case of COP(=S)(OC)Oc1ccc(Sc2ccc(OP(=S)(OC)OC)cc2)cc1, the “% pathology change” value is reported as -1.01%. For CC(CC(C(N)=O)(c1ccccc1)c1ccccc1)N(C)C (stereo not drawn), the “% pathology change” value was -2.32%. For CNC(=O)Oc1cccc2ccccc12, the “% pathology change” value was -15.8%.
